# PubChem BioAssay
# The source made the active and inactive calls.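 The calls were made as follows, unless noted: active = NADPH fluorescence slope more negative than the mean of all samples by about 3 SD, 99.7% confidence; inactive = the rest.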
# Key:
# [1] = inhibitors of TNFa-induced NFkB p65 translocation, primary screen, imaging, HUVEC, MLSMR starter and 10KST1 sets (AID 438;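 active = inhibition above 20% together with a positive visual image hit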;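 also: compound added about 3h40 before a 20 min TNFalpha stimulation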;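 as to inhibition: signal is the nuclear over cytoplasmic p65 intensity ratio per well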); conditions: HUVEC TNFa-induced p65 nuclear translocation; cell count: measured here: nuclei count (cytotoxicity indicator), at 2.08 µM; inhibition: at 2 µM, stronger effect = higher value, 0% TNFa-plus-vehicle, 100% no-TNFa wells
# [2] = reduction of polyQ htt aggregates in cells – imaging, exon1htt(103Q)mCFP cells, high-content imaging, primary screen (AID 483;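 active = visual image review flags a hit and inhibition of aggregation exceeds 20%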;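 also: compound exposure lasted 3 days before fixation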;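 as to nuclei count: percent of the per-plate median nuclei count of sample wells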); conditions: exon1htt(103Q)mCFP cell line, aggregate imaging, at 2 µM; inhibition of aggregation: stronger effect = higher value; nuclei count: measured here: cell count, toxicity
# [3] = endothelial E-selectin expression blockers – imaging, HUVEC, immunofluorescence, MLSMR starter and 10KST1 sets, primary screen (AID 487;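 active = visually confirmed hit in the image check and inhibition above 20%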;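 as to inhibition: signal is fraction of cell area covered by stained E-selectin grains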;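 as to nuclei count: 100% = median nuclei count of all wells on the same plate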); conditions: HUVEC TNFalpha-induced E-selectin immunofluorescence imaging, at 2 µM; inhibition: stronger effect = higher value; nuclei count: measured here: cell number, toxicity
# [4] = Primary imaging screen for DUSP6 inhibitors that restore phospho-Erk in transfected HeLa cells, chemical complementation (AID 609;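 active = compounds giving at least 50% inhibition in the cell-based MKP-3 phosphatase rescue imaging test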;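 as to inhibition: phospho-Erk level distribution per well compared with pooled transfected vehicle control wells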); conditions: HeLa MKP-3 transfected, phospho-Erk imaging KS statistic, at 10 µM, cells stimulated with TPA for 15 min
# [5] = target: Dual specificity protein phosphatase 6 (Homo sapiens) (UniProt Q16828); assay: as above; conditions: HeLa MKP-3 transfected, phospho-Erk imaging KS statistic; at 10 µM; stronger effect = higher value; cells stimulated with TPA for 15 min
# Chain of Dual specificity protein phosphatase 6 (Homo sapiens) (Q16828 whole entry, looked up): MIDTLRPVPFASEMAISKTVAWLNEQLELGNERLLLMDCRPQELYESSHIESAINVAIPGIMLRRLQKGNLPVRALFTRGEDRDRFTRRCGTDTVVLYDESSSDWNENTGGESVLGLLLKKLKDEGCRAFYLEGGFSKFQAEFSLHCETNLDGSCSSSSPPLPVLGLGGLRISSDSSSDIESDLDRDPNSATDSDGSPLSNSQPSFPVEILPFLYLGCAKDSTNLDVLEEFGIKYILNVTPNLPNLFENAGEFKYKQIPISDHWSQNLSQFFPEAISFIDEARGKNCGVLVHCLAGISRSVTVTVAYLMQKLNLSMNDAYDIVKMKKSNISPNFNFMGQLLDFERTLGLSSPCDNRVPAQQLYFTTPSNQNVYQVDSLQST
# [6] = target: Voltage-gated potassium channel subunit beta-2 (Rattus norvegicus) (UniProt P62483); assay: inhibitors of rat Kvbeta2 reductase activity – biochemical, NADPH fluorescence, primary screen (AID 622;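 active = fluorescence slope higher than the sample average by over 3 SD, cut at about -0.22 in these data, passing the limit was not always enough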;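 also: slope of raw intensity against log time taken from 70 to 1610 s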); conditions: recombinant KvBeta, 4-cyanobenzaldehyde reduction, at 10 µM, stronger effect = higher value
# Chain of Voltage-gated potassium channel subunit beta-2 (Rattus norvegicus) (P62483 whole entry, looked up): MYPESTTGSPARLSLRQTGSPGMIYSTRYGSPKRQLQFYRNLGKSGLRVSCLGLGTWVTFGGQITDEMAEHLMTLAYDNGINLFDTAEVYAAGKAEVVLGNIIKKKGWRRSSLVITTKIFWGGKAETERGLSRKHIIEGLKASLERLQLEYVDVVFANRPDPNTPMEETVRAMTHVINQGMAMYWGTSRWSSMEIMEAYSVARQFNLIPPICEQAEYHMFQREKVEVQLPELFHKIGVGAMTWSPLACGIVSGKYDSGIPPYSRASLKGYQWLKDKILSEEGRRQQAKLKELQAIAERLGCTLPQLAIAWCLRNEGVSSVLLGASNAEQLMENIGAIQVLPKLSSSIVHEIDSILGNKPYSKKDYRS
# [7] = target: Voltage-gated potassium channel subunit beta-2 (Rattus norvegicus) (UniProt P62483); assay: enhancers of rat Kvbeta2 NADPH turnover – biochemical, NADPH fluorescence, primary screen (AID 623); conditions: Recombinant KvBeta, NADPH fluorescence decrease slope, 10 min; at 10 µM; stronger effect = lower value;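 also: fluorescence intensity change per second fitted from 20 to 320 s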
# [8] = target: Alpha-2C adrenergic receptor (Homo sapiens) (UniProt P18825); assay: compounds altering alpha2C-coupled GIRK flux – cell-based, HEK293 alpha2C/GIRK1/2, thallium flux, primary screen (AID 624;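 active = fluorescence slope after compound addition differing from the mean of all screened samples at 99.7% confidence, in either direction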;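 also: slope of fluorescence ratio to pre-addition baseline per second over 15 to 24 s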); conditions: thallium flux BTC fluorescence, at 10 µM, actives lie on both sides
# Chain of Alpha-2C adrenergic receptor (Homo sapiens) (P18825 whole entry, looked up): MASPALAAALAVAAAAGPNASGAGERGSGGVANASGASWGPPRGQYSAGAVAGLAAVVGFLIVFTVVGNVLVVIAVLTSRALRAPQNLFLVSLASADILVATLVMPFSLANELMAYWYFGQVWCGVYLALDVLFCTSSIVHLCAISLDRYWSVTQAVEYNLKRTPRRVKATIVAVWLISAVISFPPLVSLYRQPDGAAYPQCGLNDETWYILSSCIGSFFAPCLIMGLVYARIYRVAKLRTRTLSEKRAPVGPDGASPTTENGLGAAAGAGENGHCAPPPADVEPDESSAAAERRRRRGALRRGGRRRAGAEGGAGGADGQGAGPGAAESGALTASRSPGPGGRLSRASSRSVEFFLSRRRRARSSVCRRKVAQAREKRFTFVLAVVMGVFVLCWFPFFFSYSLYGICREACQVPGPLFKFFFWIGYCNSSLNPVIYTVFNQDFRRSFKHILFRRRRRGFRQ
# [9] = target: Muscarinic acetylcholine receptor M4 (Homo sapiens) (UniProt P08173); assay: M4-linked GIRK flux change, two-sided – cell-based, HEK293 M4/GIRK, thallium flux, BTC-AM, M4 allosteric agonist project, primary screen (AID 625;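 active = fluorescence slope after compound addition differing from the mean of all tested samples at 99.7% confidence, mostly higher but some lower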;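 also: thallium influx through GIRK channels coupled to M4 in HEK293 cells with BTC-AM dye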); conditions: at 10 µM, actives lie on both sides
# Chain of Muscarinic acetylcholine receptor M4 (Homo sapiens) (P08173 whole entry, looked up): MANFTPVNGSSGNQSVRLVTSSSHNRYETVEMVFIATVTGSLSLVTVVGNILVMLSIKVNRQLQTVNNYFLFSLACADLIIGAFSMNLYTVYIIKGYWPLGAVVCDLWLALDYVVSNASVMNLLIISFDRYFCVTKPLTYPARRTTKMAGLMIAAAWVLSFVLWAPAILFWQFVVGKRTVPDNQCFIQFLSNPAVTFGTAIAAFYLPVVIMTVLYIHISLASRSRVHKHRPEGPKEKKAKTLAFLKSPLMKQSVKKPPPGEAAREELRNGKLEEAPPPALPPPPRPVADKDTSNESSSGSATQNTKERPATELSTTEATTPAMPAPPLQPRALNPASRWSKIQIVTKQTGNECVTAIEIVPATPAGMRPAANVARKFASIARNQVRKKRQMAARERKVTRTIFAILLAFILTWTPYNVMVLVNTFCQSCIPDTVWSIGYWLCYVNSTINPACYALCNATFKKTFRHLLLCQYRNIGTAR
# [10] = inhibitors of larval lipid processing in zebrafish, primary screen, whole organism, PED6 fluorescence, gall bladder and intestine (AID 686;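 active = a full or partial loss of lipid-probe fluorescence in the fish gall bladder, intestine or both, judged by eye; inactive = no fluorescence loss, or compound toxic to the fish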;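 also: larvae 5 to 7 days old with five fish per well; signal comes from phospholipase A2 cleavage of quenched PED6 carried via bile; overnight exposure to compound and PED6 before scoring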); conditions: Zebrafish larvae PED6 lipid processing, fluorescence scoring; screened at 20 µM (by protocol)
# [11] = loss of swimming-algae plug formation – whole organism, Chlamydomonas reinhardtii, WT vs cilia-less mutant, absorbance, 96-well, primary screen (AID 463189;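 active = inhibition at or above 50% relative to wild type and mutant plate controls; inactive = inhibition below 50%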;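 also: 0% = wild type cc124 cells in DMSO and 100% = ciliumless bld1 mutant cells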); conditions: Chlamydomonas reinhardtii gravitaxis, OD600 absorbance, 2 days; at 10 µM; stronger effect = higher value
# [12] = blockers of RIG-like receptor reporter activation – cell-based, Sendai virus stimulus, luciferase, 10K MLSCN set, TLR/RLR signaling modifier project, primary screen (AID 602276;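 active = inhibition at or above 50% at 10 µM; inactive = inhibition below 50%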;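 also: firefly luciferase from ISG56 promoter only with Renilla not read in this screen; 0% = Sendai virus plus DMSO and 100% = medium plus DMSO without virus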); conditions: HEK293 RL24 IRF3 luciferase reporter, at 10 µM, stronger effect = higher value
# [13] = TLR3 IRF3 reporter activation blockers – cell-based, poly I:C stimulus, luciferase, 10K MLSCN set, primary screen (AID 602277;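 active = inhibition of the reporter signal at or above 50%; inactive = inhibition below 50%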); conditions: HEK293-TLR3 RL24 IRF3 luciferase reporter, at 10 µM, stronger effect = higher value
# [14] = measured here: cell density z-score
# [15] = measured here: nuclear c-Myc green intensity z-score
# [16] = measured here: nuclear pErk red intensity z-score, stronger effect = higher value
Compound,cell count [1],inhibition [1],inhibition of aggregation [2],nuclei count [2] [%],inhibition [3],nuclei count [3] [%],"z-score [4, 14]","z-score [4, 15]","z-score [4, 16]",inhibition [5],fluorescence slope [6],NADPH fluorescence slope [7],slope [8],fluorescence slope [9],outcome [10],inhibition [11],inhibition [12],inhibition [13]
Cc1c(C=NCCOCc2ccccc2)cnn1C,579,0.8% (inactive),-5.6% (inactive),102,-159% (inactive),116,0.444,0.191,0.325,-1.98% (inactive),-0.369 (inactive),-3e-05 (inactive),0.00503 (inactive),0.00645 (inactive),inactive,-6.27% (inactive),11.7% (inactive),12.3% (inactive)
CC(COc1ccccc1)NC(C)C(O)c1ccc(O)cc1 (configuration not stated),534,-7.4% (inactive),-13.1% (inactive),100,-135% (inactive),121,-1.06,-0.532,0.827,-12.3% (inactive),-0.54 (inactive),4.6e-06 (inactive),0.00639 (inactive),,inactive,-3.83% (inactive),-5.16% (inactive),-30% (inactive)
CCc1cc2c(=O)c(-c3nc4ccccc4[nH]3)coc2cc1OC(=O)N1CCOCC1,666,-4.8% (inactive),-15.2% (inactive),126,-44.8% (inactive),149,0.051,0.477,-0.475,-9.53% (inactive),-0.483 (inactive),-3e-05 (inactive),0.00512 (inactive),0.00565 (inactive),inactive,-11.5% (inactive),-4.36% (inactive),-9.08% (inactive)
O=C(O)CCCCCCC1C(=O)NC(=O)N1CCC(O)C1CCCCC1 (configuration not stated),579,-9.7% (inactive),-6.4% (inactive),97.8,-76.1% (inactive),116,-0.528,-0.266,1.03,-0.493% (inactive),-0.507 (inactive),-5.2e-05 (inactive),0.00541 (inactive),,inactive,1.26% (inactive),15.9% (inactive),36.2% (inactive)
CCc1cn([C@H]2C[C@H](O)[C@@H](CO)O2)c(=O)[nH]c1=O,644,-9.9% (inactive),-3.6% (inactive),102,-69.2% (inactive),120,-0.967,-0.117,0.506,9.37% (inactive),-0.477 (inactive),5.1e-06 (inactive),0.00501 (inactive),,inactive,21.4% (inactive),18.1% (inactive),34% (inactive)
